{"source": "paper PMC4336329", "about": "(PLoS ONE, 2015)", "note": "In all, about 310,000 compounds went through this assay and about 14,000 (4.5%) showed an effect of 50% or more. Effects have a minus sign here. The entries come from a sample that favours strong results as a whole.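 Also: peak tail current of the secondary pulse compared with the same well before compound.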", "data": [{"target": "human ether-à-go-go-related gene (hERG) potassium channel (human, UniProt Q12809)", "sequence (Q12809 whole entry, looked up)": "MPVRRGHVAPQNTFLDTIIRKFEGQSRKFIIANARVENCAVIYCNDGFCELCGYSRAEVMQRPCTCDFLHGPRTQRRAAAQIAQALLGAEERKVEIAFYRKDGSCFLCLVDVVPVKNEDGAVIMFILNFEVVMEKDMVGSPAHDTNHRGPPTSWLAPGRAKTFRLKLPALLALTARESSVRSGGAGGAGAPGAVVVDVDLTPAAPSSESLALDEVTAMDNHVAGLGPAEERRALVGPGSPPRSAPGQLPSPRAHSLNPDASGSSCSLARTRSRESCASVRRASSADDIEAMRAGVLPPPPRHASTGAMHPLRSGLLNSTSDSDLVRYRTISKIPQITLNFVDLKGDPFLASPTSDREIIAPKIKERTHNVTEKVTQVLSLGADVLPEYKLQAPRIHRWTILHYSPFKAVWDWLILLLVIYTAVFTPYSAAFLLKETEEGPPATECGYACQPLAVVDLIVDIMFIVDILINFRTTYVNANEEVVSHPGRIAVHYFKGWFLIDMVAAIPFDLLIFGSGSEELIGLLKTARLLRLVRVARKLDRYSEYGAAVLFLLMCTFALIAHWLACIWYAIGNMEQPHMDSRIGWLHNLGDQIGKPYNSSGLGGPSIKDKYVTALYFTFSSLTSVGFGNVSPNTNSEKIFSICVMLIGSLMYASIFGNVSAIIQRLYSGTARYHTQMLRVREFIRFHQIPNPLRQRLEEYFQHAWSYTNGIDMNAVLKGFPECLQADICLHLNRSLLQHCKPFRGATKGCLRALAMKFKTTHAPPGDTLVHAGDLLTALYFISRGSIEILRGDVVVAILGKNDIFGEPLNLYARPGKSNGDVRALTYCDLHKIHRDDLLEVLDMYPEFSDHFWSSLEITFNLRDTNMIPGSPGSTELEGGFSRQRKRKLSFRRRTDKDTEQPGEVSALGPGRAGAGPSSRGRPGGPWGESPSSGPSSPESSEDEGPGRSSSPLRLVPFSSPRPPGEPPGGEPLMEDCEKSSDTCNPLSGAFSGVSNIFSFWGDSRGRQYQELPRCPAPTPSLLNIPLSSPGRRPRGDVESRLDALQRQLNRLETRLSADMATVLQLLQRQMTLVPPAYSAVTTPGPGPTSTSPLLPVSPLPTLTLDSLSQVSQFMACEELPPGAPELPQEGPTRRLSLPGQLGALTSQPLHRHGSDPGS", "test": "primary screen, population patch clamp on CHO cells stably expressing hERG; higher = less effect of the substance", "units": {"hERG current change (%, negative = inhibition) at 10uM": "%"}, "values": [{"smiles": "CC(=O)c1cccc([N+](=O)[O-])c1", "hERG current change (%, negative = inhibition) at 10uM": 17.7}, {"smiles": "CC(=O)C1=C(O)C(=O)N(Cc2cccnc2)C1c1ccc(C(C)C)cc1", "note": "(centres unmarked)", "hERG current change (%, negative = inhibition) at 10uM": 17.1}, {"smiles": "CC1CCN(C(=O)Cn2c(=O)n(Cc3ccc4c(c3)OCO4)c(=O)c3ccccc32)CC1", "hERG current change (%, negative = inhibition) at 10uM": -18.5}, {"smiles": "COc1cccc(OC)c1C(=O)OCC(=O)N(c1ccccc1)C1CCCCC1", "hERG current change (%, negative = inhibition) at 10uM": -4.4}, {"smiles": "COc1ccc(CNC(=O)COC(=O)CC(NC(N)=O)c2ccc(Cl)cc2)cc1OC", "note": "(centres unmarked)", "hERG current change (%, negative = inhibition) at 10uM": 1.27}, {"smiles": "CCS(=O)(=O)Nc1ccc(Cc2ccc(NS(=O)(=O)CC)cc2)cc1", "hERG current change (%, negative = inhibition) at 10uM": -7.91}, {"smiles": "O=[N+]([O-])c1ccc(S(=O)(=O)NCC(c2cccnc2)N2CCOCC2)cc1", "note": "(centres unmarked)", "hERG current change (%, negative = inhibition) at 10uM": -22}, {"smiles": "CCOC(=O)C1=C(COC(=O)CCOc2cc(C)ccc2C)NC(=O)NC1C", "note": "(centres unmarked)", "hERG current change (%, negative = inhibition) at 10uM": -26.5}, {"smiles": "Cc1ccc(C(=O)Oc2cccc(NC(=O)c3ccccc3)c2)cc1C", "hERG current change (%, negative = inhibition) at 10uM": 19.2}, {"smiles": "CCn1c(CN2CCN(Cc3ccc(C)cc3)C(CCO)C2)nc2ccccc21", "note": "(centres unmarked)", "hERG current change (%, negative = inhibition) at 10uM": -74.7}, {"smiles": "COc1cccc(-c2nn(-c3ccccc3)cc2CN2CCCO2)c1", "hERG current change (%, negative = inhibition) at 10uM": -5.81}, {"smiles": "CSc1nc(NCCCO)c2c3c(sc2n1)CN(C)CC3", "hERG current change (%, negative = inhibition) at 10uM": -47.4}, {"smiles": "CCOc1ccc(S(=O)(=O)N2CCCCC2)cc1NS(=O)(=O)c1cccs1", "hERG current change (%, negative = inhibition) at 10uM": 4.67}, {"smiles": "Cc1ccccc1CN1C2=NCCN2c2ccccc21.Cl", "hERG current change (%, negative = inhibition) at 10uM": -53.7}, {"smiles": "O=C(Nc1ccccc1N1CCN(C(=O)c2ccc(Cl)cc2)CC1)c1cccc([N+](=O)[O-])c1", "hERG current change (%, negative = inhibition) at 10uM": -75}, {"smiles": "COc1cc(OC)cc(OC(=O)C2CCN(C(=O)c3ccc(Cl)cc3)CC2)c1", "hERG current change (%, negative = inhibition) at 10uM": -33.9}, {"smiles": "CCCn1c(=N)c(C#N)cc2c(=O)n3cccc(C)c3nc21", "hERG current change (%, negative = inhibition) at 10uM": -53}, {"smiles": "COc1ccccc1Nc1nc(-c2sc(NC(=O)CC(C)C)nc2C)cs1", "hERG current change (%, negative = inhibition) at 10uM": 5.43}, {"smiles": "CC(NC(=O)CN1c2cccc3cccc(c23)S1(=O)=O)c1ccc(S(N)(=O)=O)cc1", "note": "(centres unmarked)", "hERG current change (%, negative = inhibition) at 10uM": -25.1}, {"smiles": "O=C(CCc1ccccc1)Nc1ccccc1", "hERG current change (%, negative = inhibition) at 10uM": -2.56}, {"smiles": "COc1cc(CN2CCN(Cc3cccc(OC)c3OC)CC2)cc(OC)c1", "hERG current change (%, negative = inhibition) at 10uM": -34.2}, {"smiles": "COc1ccc(NC(=O)CSc2nc3ccccc3c(=O)n2CCC(=O)N2CCCCC2)cc1", "hERG current change (%, negative = inhibition) at 10uM": -69.2}, {"smiles": "CC(C)CC(C(=O)NC1CCCC1)N(Cc1ccc2c(c1)OCO2)C(=O)c1snc(C(N)=O)c1N", "note": "(centres unmarked)", "hERG current change (%, negative = inhibition) at 10uM": -20.4}, {"smiles": "CCC(=O)NC(=S)NNC(=O)COc1ccc(Br)cc1", "hERG current change (%, negative = inhibition) at 10uM": 14.4}, {"smiles": "COc1ccccc1C1/C(=C(\\O)c2ccc3c(c2)OCCO3)C(=O)C(=O)N1Cc1cccnc1", "note": "(centres unmarked)", "hERG current change (%, negative = inhibition) at 10uM": 18.9}, {"smiles": "CCc1ccc(NC(=O)[C@H](NC(=O)[C@@H]2Cc3ccccc3CN2)c2ccccc2)cc1", "hERG current change (%, negative = inhibition) at 10uM": -55}, {"smiles": "COc1ccc(OCCCC(=O)Nc2nncs2)cc1", "hERG current change (%, negative = inhibition) at 10uM": 0.955}, {"smiles": "COc1ccc(NC(=O)Cn2c(=O)c(C)nc3ccccc32)cc1Cl", "hERG current change (%, negative = inhibition) at 10uM": -2.07}, {"smiles": "COc1ccc(CNCC(O)(c2ccccc2)c2ccc(F)cc2)cc1OC", "note": "(centres unmarked)", "hERG current change (%, negative = inhibition) at 10uM": -61.2}, {"smiles": "CCNc1ccc(S(=O)(=O)N(C)C)cc1NCC(=O)Nc1ccc(F)c(Cl)c1", "hERG current change (%, negative = inhibition) at 10uM": -4.33}, {"smiles": "CC(O)CCc1ccc(O)cc1", "note": "(centres unmarked)", "hERG current change (%, negative = inhibition) at 10uM": 11.7}, {"smiles": "O=C(NCc1ccc(Cl)cc1)C(=O)NCC(c1cccnc1)N1CCN(c2ccc(F)cc2)CC1", "note": "(centres unmarked)", "hERG current change (%, negative = inhibition) at 10uM": -45.5}, {"smiles": "CCOC(=O)N1CCN(c2ccc(C(=O)CC)cc2F)CC1", "hERG current change (%, negative = inhibition) at 10uM": -9.37}, {"smiles": "Cl.O=C(CNC1CCN(Cc2ccccc2)CC1)Nc1ccc(S(=O)(=O)N2CCCCC2)cc1", "hERG current change (%, negative = inhibition) at 10uM": -69.7}, {"smiles": "Cn1ccnc1C1CCCCN1Cc1nc(-c2ccc(Cl)cc2)no1", "note": "(centres unmarked)", "hERG current change (%, negative = inhibition) at 10uM": -23.1}, {"smiles": "O=C(NCC(=O)N1CCOCC1)c1ccc(Br)o1", "hERG current change (%, negative = inhibition) at 10uM": 17.4}, {"smiles": "CN(CCCNC(=O)c1cc2c(Cl)nc3ccccc3c2s1)Cc1ccccc1", "hERG current change (%, negative = inhibition) at 10uM": -44.3}, {"smiles": "CCOC(=O)c1c(NC(=O)c2cccs2)sc(CC)c1-c1cccs1", "hERG current change (%, negative = inhibition) at 10uM": -11}, {"smiles": "COc1ccc(-n2c(=O)c(NC(=O)c3ccccc3)c3n(c2=S)CCCCC3)cc1", "hERG current change (%, negative = inhibition) at 10uM": -3.03}, {"smiles": "CCCOC(=O)c1ccc(NC(=O)C(=O)NCCN(CC)CC)cc1", "hERG current change (%, negative = inhibition) at 10uM": -52.1}, {"smiles": "COc1ccc(CCN(C)Cc2ccncc2)cc1OC", "hERG current change (%, negative = inhibition) at 10uM": -27.2}, {"smiles": "Cc1ccc(NC(=O)CN(C)C(=O)CSc2nc3ccccc3o2)cc1", "hERG current change (%, negative = inhibition) at 10uM": -20.5}, {"smiles": "O=C(NCCO)/C(=C\\c1ccc2c(c1)OCO2)NC(=O)c1ccc(Br)cc1", "hERG current change (%, negative = inhibition) at 10uM": -51.9}, {"smiles": "CCOC(=O)Cn1cc(C#N)c2ccccc21", "hERG current change (%, negative = inhibition) at 10uM": 15.1}]}]}
